Reference: PubChem BioAssay (EPA / NIEHS)
Records with an inconclusive call do not appear. Activity calls are given as the source filed them. The calls were made as follows: active = hit-call score of the fitted dose curve at least 0.9, where 1 is the maximum; inconclusive = response in the unintended direction; inactive = score below 0.9.

tested on: not listed separately; assay: ATG_M_19_TRANS: Attagene TRANS-FACTORIAL HepG2 Assay for M19 Transcription Factor (Internal Marker) (AID 2282974); conditions: HepG2 Attagene TRANS-FACTORIAL M19 internal marker reporter
In short: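 Gain-of-signal in reporter mRNA, relative to DMSO, was scored from capillary electrophoresis fluorescence. HepG2 cells carried transiently transfected multiple reporter transcription units and were incubated with test chemicals for 24 h.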

outcome, inactive:
CCCCCCC#CC(=O)OC
Clc1nc(C(Cl)(Cl)Cl)c(Cl)c(Cl)c1Cl
C=C(C)C1CCC(C)CC1O (configuration not stated)
CSc1nc(NC2CC2)nc(NC(C)(C)C)n1
CCO[Si](CCCS)(OCC)OCC
CC(=O)O[C@H](CC(=O)[O-])C[N+](C)(C)C
OC1OC[C@@H](O)[C@H](O)[C@H]1O (some centres not stated)
CCCCCCCCCCN
Cc1ccc(S)cc1
CC(CN1c2ccccc2Sc2ccccc21)N(C)C (configuration not stated)
CN1Cc2c(N)cccc2C(c2ccccc2)C1 (configuration not stated)
O=C(O)CCSCCC(=O)O
CCCC[n+]1ccccc1
CCC/C=C/C=O
O=C(O)c1cn(C2CC2)c2cc(N3CCNCC3)c(F)cc2c1=O
CNCCO
OCc1cccnc1
Cc1cc(C2(c3cc(C)c(O)cc3C)OS(=O)(=O)c3ccccc32)c(C)cc1O
Cc1cccc(Nc2ccccc2C(=O)O)c1C
CC(=O)Nc1ccc(CC(=O)O)cc1
CC(C)[C@H]1CC[C@@H](C)CC1=O
CC1CCC2CC1C2(C)C (configuration not stated)
C=CC(=O)OCCOCCOCC
CC1CC(OC(=O)c2ccccc2O)CC(C)(C)C1 (configuration not stated)
O=C(O)c1cn(-c2ccc(F)cc2)c2cc(N3CCNCC3)c(F)cc2c1=O

tested on: not listed separately; assay: ATG_GAL4_TRANS: Attagene TRANS-FACTORIAL HepG2 Assay for GAL4 (Internal Marker) (AID 2282976); conditions: HepG2 Attagene TRANS GAL4 internal marker reporter
In short: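 Fluorescence from capillary electrophoresis of labelled RT-PCR products quantifies reporter mRNA induction after 24 h dosing of HepG2 cells carrying transfected GAL4-UAS reporter transcription units. Vehicle DMSO serves as baseline.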

outcome, inactive:
C=C(C)C1CCC(C)CC1O (configuration not stated)
CCO[Si](CCCS)(OCC)OCC
CCCCC[Si](OCC)(OCC)OCC
O=C[C@@H](O)[C@H](O)[C@H](O)CO
Clc1ccc2c(c1)C(N1CCNCC1)=Nc1ccccc1O2
CC1(C)[C@H]2CC[C@]1(C)[C@H](O)C2
CN1Cc2c(N)cccc2C(c2ccccc2)C1 (configuration not stated)
OCCCCCO
O=C(O)CCSCCC(=O)O
O=C(O)c1cn(C2CC2)c2cc(N3CCNCC3)c(F)cc2c1=O
Nc1ccc(S(N)(=O)=O)cc1
OCc1cccnc1
Cc1cc(C2(c3cc(C)c(O)cc3C)OS(=O)(=O)c3ccccc32)c(C)cc1O
Cc1cccc(Nc2ccccc2C(=O)O)c1C
CC(=O)Nc1ccc(CC(=O)O)cc1
CC(C)[C@H]1CC[C@@H](C)CC1=O
O=C(O)c1cn(-c2ccc(F)cc2)c2cc(N3CCNCC3)c(F)cc2c1=O

target: Estrogen-related receptor gamma (Homo sapiens) (UniProt P62508); assay: ATG_ERRg_TRANS: Attagene TRANS-FACTORIAL HepG2 Assay for human Estrogen-Related Receptor gamma (ERRg) (AID 2282977); conditions: HepG2 Attagene TRANS reporter, ERRg transactivation;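 also: hits increase reporter signal over DMSO so potencies reflect activators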
In short: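 Transfect HepG2 with multiple GAL4-UAS reporter transcription units; dose chemicals 24 h; isolate RNA, reverse-transcribe with oligo(dT), PCR-amplify, label with 6-FAM, digest with HpaI; size fragments by capillary electrophoresis. DMSO serves as negative control.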

Sequence of Estrogen-related receptor gamma (Homo sapiens) (P62508 whole entry, looked up, the tested form may be a part): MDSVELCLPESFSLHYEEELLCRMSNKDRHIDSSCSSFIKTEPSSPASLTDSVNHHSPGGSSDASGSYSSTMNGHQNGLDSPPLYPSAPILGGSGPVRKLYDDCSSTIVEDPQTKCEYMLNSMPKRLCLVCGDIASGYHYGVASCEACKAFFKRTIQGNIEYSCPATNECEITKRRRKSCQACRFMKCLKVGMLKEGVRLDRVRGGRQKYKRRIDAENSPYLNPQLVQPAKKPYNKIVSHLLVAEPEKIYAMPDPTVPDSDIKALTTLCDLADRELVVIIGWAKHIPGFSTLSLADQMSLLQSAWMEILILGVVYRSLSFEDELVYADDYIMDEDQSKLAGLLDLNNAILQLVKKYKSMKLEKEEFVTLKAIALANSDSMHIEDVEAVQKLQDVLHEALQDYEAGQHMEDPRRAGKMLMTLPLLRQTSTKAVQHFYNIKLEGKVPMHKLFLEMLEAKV

outcome, inactive:
CCCCCCC#CC(=O)OC
CC(=O)O[C@H](CC(=O)[O-])C[N+](C)(C)C
O=C(Nc1ccccc1)c1cc([N+](=O)[O-])ccc1Cl
C=CC(=O)OCCOCCOCC
COCCCOc1ccnc(CS(=O)c2nc3ccccc3[nH]2)c1C (configuration not stated)
